Source: PubChem BioAssay (EPA / NIEHS)
“And” between values parts separate entries of the source, which are not always exact repeats. Equal values may be shown once. Inconclusive results are not listed. The source holds several records for some structures; these can differ, active in one and inactive in another. The source made the active and inactive calls. The calls were made as follows, unless noted: active = hit-call score of the fitted dose curve at least 0.9, where 1 is the maximum; inactive = score below 0.9.

What was measured:
[1] = CCTE_Shafer_MEA_dev_active_electrodes_number: CCTE's Neural Network Formation Assay for Number of Active Electrodes, Shafer Lab (AID 2284040; active = hit-call score of the fitted dose curve at least 0.9, where 1 is the maximum;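 as to AC50: potency for loss of active electrodes versus DMSO so lower counts are hits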)
In short: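 Rat cortical primary cultures, 1.5 x 10^5 cells/well, PEI-coated MEA, laminin drop. Continuous exposure DIV 0–12; full media/compound change DIV 5, 9. Readout: electrodes with mean firing ≥5 spikes/min; AUC across days; loss vs DMSO.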

[2] = CCTE_Shafer_MEA_dev_burst_rate: CCTE's Neural Network Formation Assay for Burst Rate, Shafer Lab (AID 2284042);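 as to AC50: potency for loss of burst rate below DMSO control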
In short: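 Primary rat cortical neurons on PEI-coated 48-well MEA plates (laminin added with cells at plating) (16 electrodes/well), exposed from plating to day 12, dosing renewed at DIV 5 and 9. Burst rate averaged over active electrodes, recorded DIV 5, 7, 9, 12, summarized as AUC; loss versus DMSO.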

[3] = CCTE_Shafer_MEA_dev_bursting_electrodes_number: CCTE's Neural Network Formation Assay for Number of Bursting Electrodes, Shafer Lab (AID 2284043; active = hit-call score of the fitted dose curve at least 0.9, where 1 is the maximum;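 as to AC50: potency is for loss of bursting electrodes relative to DMSO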)
In short: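 Primary rat cortical neurons were cultured on PEI-coated 48-well MEA plates (16 electrodes/well) and exposed from plating through day 12, with compound renewed at feeds on DIV 5 and 9. Electrodes bursting ≥1 per 2 min were counted on DIV 5, 7, 9, 12; trapezoidal AUC taken.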

[4] = CCTE_Shafer_MEA_dev_per_burst_interspike_interval: CCTE's Neural Network Formation Assay for Burst Interspike Interval, Shafer Lab (AID 2284044);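 also: mean spike spacing inside bursts as AUC over recordings on days 5 7 9 12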;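 as to AC50: potency for a decrease of within-burst interspike interval below DMSO level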
In short: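 Mean interspike interval within single-electrode bursts, averaged over bursting electrodes, from rat cortical cultures on MEA plates recorded on days 5, 7, 9 and 12. Continuous compound exposure from plating; trapezoidal AUC fitted downward relative to DMSO.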

[5] = CCTE_Shafer_MEA_dev_burst_duration_mean: CCTE's Neural Network Formation Assay for Mean Burst Duration, Shafer Lab (AID 2284045);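 as to AC50: curve fitted for loss meaning shorter burst duration than DMSO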
In short: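 Primary rat cortical neurons on PEI-coated 16-electrode MEA wells, exposed from plating through day 12 with compound renewed at DIV 5 and 9; spontaneous activity recorded days 5, 7, 9, 12. Well-mean burst duration collapsed as trapezoidal AUC, fitted for loss versus DMSO.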

[6] = CCTE_Shafer_MEA_dev_interburst_interval_mean: CCTE's Neural Network Formation Assay for Mean Interburst Interval, Shafer Lab (AID 2284046);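 also: well-mean interburst interval of bursting electrodes as AUC over four recording days; curve fitted for decrease in interburst interval relative to DMSO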
In short: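 Recordings on days 5, 7, 9 and 12 give well-mean interburst interval across actively bursting electrodes, summarized as area under the curve. Cultures: rat cortical neurons, continuous exposure from day 0, compound renewed at feeds; decrease analyzed versus DMSO.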

[7] = CCTE_Shafer_MEA_dev_inter_network_spike_interval_mean: CCTE's Neural Network Formation Assay for Mean Inter-network Spike Interval, Shafer Lab (AID 2284047);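 as to AC50: potency for a decrease in mean inter-network spike interval below DMSO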
In short: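 Primary rat cortical neurons on 16-electrode MEA wells, exposed from plating day 0 through DIV 12, compound renewed at DIV 5 and 9 media changes. Mean interval between network-spike peaks recorded DIV 5, 7, 9, 12; collapsed as trapezoidal AUC, fitted downward versus DMSO.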

[8] = CCTE_Shafer_MEA_dev_network_spike_number: CCTE's Neural Network Formation Assay for Number of Network Spikes, Shafer Lab (AID 2284048);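 also: synchronized bursts across electrodes counted on days 5 7 9 12 and integrated as AUC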;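 as to AC50: fit as a loss of signal meaning fewer network spikes than DMSO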
In short: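 Primary rat cortical neurons were seeded at 1.5 x 10^5 cells/well on PEI-coated 16-electrode MEA wells with laminin, exposed from plating day 0, compound renewed at DIV 5 and 9. Network spikes were recorded on days 5, 7, 9, 12 and summarized as trapezoidal AUC versus DMSO.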

[9] = CCTE_Shafer_MEA_dev_network_spike_peak: CCTE's Neural Network Formation Assay for Mean Number of Electrodes in Network Spike, Shafer Lab (AID 2284049);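 as to AC50: fitted for loss of signal meaning fewer electrodes in network spikes than DMSO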
In short: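 Continuous 12-day exposure of rat cortical cultures, starting at plating, on MEA plates. Endpoint: electrodes participating in network-spike peaks, AUC across DIV 5–12, DMSO as negative control.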

[10] = CCTE_Shafer_MEA_dev_spike_duration_mean: CCTE's Neural Network Formation Assay for Mean Spike Duration, Shafer Lab (AID 2284051);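 also: mean network spike duration pooled as area under curve over DIV 5 to 12 recordings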;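 as to AC50: potency for a decrease in mean network spike duration versus DMSO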
In short: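 Primary rat cortical neurons on 16-electrode MEA wells (PEI-coated, laminin in plating drop), exposed from plating through DIV 12 with compound renewed at DIV 5 and 9. Mean network-spike duration recorded DIV 5, 7, 9, 12; trapezoidal AUC across days, DMSO baseline.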

[11] = CCTE_Shafer_MEA_dev_network_spike_duration_std: CCTE's Neural Network Formation Assay for Standard Deviation of Network Spike Duration, Shafer Lab (AID 2284052);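 also: area under curve of spike duration SD across recording days 5 to 12; hits are decreases in network spike duration SD versus DMSO vehicle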
In short: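 Primary rat cortical neurons on PEI-coated 16-electrode MEA wells, exposed from plating day 0 through day 12 with compound renewed at DIV 5 and 9. Network spike duration SD recorded on days 5, 7, 9, 12, collapsed as trapezoidal AUC; loss-of-signal fit versus DMSO.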

[12] = CCTE_Shafer_MEA_dev_per_network_spike_spike_number_mean: CCTE's Neural Network Formation Assay for Mean Number of Spikes in a Network Spike, Shafer Lab (AID 2284053);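 as to AC50: fitted as decrease in spikes per network spike relative to DMSO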
In short: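 Primary rat cortical neurons on 48-well, 16-electrode MEA plates were exposed from plating to DIV 12, with dosing renewed on DIV 5 and 9. Spikes per network spike (0.05 s peak window) were recorded on DIV 5, 7, 9 and 12 and collapsed as trapezoidal AUC versus DMSO.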

[13] = CCTE_Shafer_MEA_dev_per_network_spike_spike_percent: CCTE's Neural Network Formation Assay for Percent of Spikes in a Network Spike, Shafer Lab (AID 2284054)
In short: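 Primary rat cortical neurons on 16-electrode MEA wells (PEI-coated, laminin at plating), exposed from day 0 with renewal at DIV 5 and 9; spikes within 0.05 s of network-spike peaks over total spikes, AUC across days 5, 7, 9, 12.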

[14] = CCTE_Shafer_MEA_dev_LDH: CCTE's Lactate Dehydrogenase Assay for Cytotoxicity in the Neural Network Formation Assay, Shafer Lab (AID 2284068; active = hit-call score of the fitted dose curve at least 0.9, where 1 is the maximum;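 also: exposure for twelve days from plating with re-dosing on DIV 5 and 9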)
In short: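 Primary rat cortical neurons were plated on PEI/laminin MEA plates and exposed from day 0 for twelve days, with compound renewed at DIV 5 and 9. Cytotoxicity was determined by spectrophotometric LDH assay relative to DMSO.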

[15] = system: DIO2 (gene 1734); experiment: CCTE_GLTED_hDIO2: CCTE's human Deiodinase 2 (DIO2) Inhibition Assay, Great Lakes Toxicology and Ecology Division (GLTED) Lab (AID 2284050; active = hit-call score of the fitted dose curve at least 0.9, where 1 is the maximum)
In short: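 Cell-free human DIO2 enzyme was incubated with test chemical for 3 h; iodide liberated from substrate was then quantified by the Sandell-Kolthoff reaction (absorbance), run in triplicate. Loss of signal versus DMSO baseline indicated inhibition.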

[16] = system: DIO3 (gene 1735); experiment: CCTE_GLTED_hDIO3: CCTE's human Deiodinase 3 (DIO3) Inhibition Assay, Great Lakes Toxicology and Ecology Division (GLTED) Lab (AID 2284055; active = hit-call score of the fitted dose curve at least 0.9, where 1 is the maximum;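 as to AC50: potency is for inhibition seen as loss of released iodide signal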)
In short: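 Cell-free assay with human DIO3 enzyme produced by adenovirus expression; enzyme incubated with test chemical for 3 hours. Liberated iodide then measured by Sandell-Kolthoff absorbance; loss of signal versus DMSO baseline indicates inhibition, run in triplicate.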

[17] = molecular target: Estrogen receptor (Homo sapiens) (UniProt P03372); experiment: CCTE_Deisenroth_AIME_384WELL_LUC_Shift: CCTE's 384-well Estrogen Receptor Transactivation Assay with AIME metabolic competence data shift (ERTA luciferase; difference in metabolism positive and negative), Deisenroth Lab (AID 2284041);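 also: shift is response with S9 minus without S9 so positive means metabolism raised ER signal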
In short: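 Here, parent compounds undergo 2 h phase I metabolism by PB/BNF-induced rat S9 before 24 h transactivation in VM7Luc4E2 cells; the curve models S9-positive minus S9-negative response over a 10-point series.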

[18] = UKN5_HCS_SBAD2_cell_viability: Viability Assessment in the University of Konstanz (UKN) Leist Lab Neurite Outgrowth Assay in human iPSC-derived immature Dorsal Root Ganglia Neurons (UKN5) (AID 2284056)
In short: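 iPSC-derived immature peripheral neurons (SBAD2) seeded on Matrigel with CHIR99021, SU5402 and DAPT, dosed 1 h later for 24 h. Viability from Hoechst H-33342 and calcein-AM live staining, high-content imaging; bidirectional fit versus DMSO.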

[19] = CCTE_Shafer_MEA_acute_AB: CCTE's Alamar Blue Assay for Cytotoxicity in the Neural Acute Assay, Shafer Lab (AID 2284069; active = hit-call score of the fitted dose curve at least 0.9, where 1 is the maximum;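 also: active compounds lower the viability signal compared with DMSO wells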)
In short: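 Primary rat cortical neurons on MEA plates, exposed acutely after baseline recording on day 13 or 15 post-plating. Viability by CellTiter Blue resazurin reduction (1:6 reagent dilution), fluorescence 544/590 nm; loss of signal versus DMSO.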

[20] = UKN5_HCS_SBAD2_neurite_outgrowth: University of Konstanz (UKN) Leist Lab Neurite Outgrowth Assay in human iPSC-derived immature Dorsal Root Ganglia Neurons (UKN5) (AID 2284070); settings: actives raise or lower the signal
In short: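 Human iPSC-derived immature DRG neurons (SBAD2) on Matrigel with CHIR99021 (1.5 uM), SU5402 (5 uM), DAPT (5 uM); compounds added 1 h post-seeding for 24 h. Calcein-AM neurite area imaged; bidirectional fit vs DMSO.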

Measured: AC50

Sequence of Estrogen receptor (Homo sapiens) (P03372 whole entry, looked up): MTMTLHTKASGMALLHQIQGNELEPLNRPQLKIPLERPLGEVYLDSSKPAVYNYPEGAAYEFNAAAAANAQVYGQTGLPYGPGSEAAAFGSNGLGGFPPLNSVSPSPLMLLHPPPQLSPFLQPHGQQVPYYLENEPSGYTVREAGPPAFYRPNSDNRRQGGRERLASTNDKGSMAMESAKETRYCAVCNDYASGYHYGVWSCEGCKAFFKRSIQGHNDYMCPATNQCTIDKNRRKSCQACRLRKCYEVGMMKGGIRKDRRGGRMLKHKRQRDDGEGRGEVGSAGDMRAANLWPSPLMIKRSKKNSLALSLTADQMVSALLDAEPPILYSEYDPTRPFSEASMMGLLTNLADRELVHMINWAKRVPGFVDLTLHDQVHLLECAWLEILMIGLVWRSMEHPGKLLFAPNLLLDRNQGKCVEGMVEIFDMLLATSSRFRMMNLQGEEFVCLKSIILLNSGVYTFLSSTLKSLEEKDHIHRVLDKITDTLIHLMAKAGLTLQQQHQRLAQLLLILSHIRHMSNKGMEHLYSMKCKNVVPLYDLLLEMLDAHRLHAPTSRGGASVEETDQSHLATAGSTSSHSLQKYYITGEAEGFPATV

CN(C)CCOC(C)(c1ccccc1)c1ccccn1 (stereo not given)
not listed: [15] | [16] | [17] | [18] | [19] | [20]
inactive: all other assays above

CC(C)CCCCCCCCCCCCCCC(=O)O
active: [15] 100 µM | [16] 19.4 µM

Cc1cc(S(=O)(=O)O)ccc1N=Nc1c(O)ccc2ccccc12
inactive: [15] | [16]

Oc1ccc2cc(SSc3ccc4cc(O)ccc4c3)ccc2c1
active: [15] 22.2 µM | [16] 3.47 µM

C=C(C)C(=O)OCCOC1CC2CC1C1C=CCC21 (stereo not given)
active: [15] 13 µM | [16] 6.43 µM

CCCCCC(C=O)=Cc1ccccc1
active: [15] 62.6 µM | [16] 16.4 µM

COCCc1ccc(OCC(O)CNC(C)C)cc1 (stereo not given)
not listed: [15] | [16] | [17] | [18] | [19] | [20]
inactive: all other assays above

CCc1cc(Cc2cc(CC)cc(C(C)(C)C)c2O)c(O)c(C(C)(C)C)c1
active: [15] 83.3 µM | [16] 10.7 µM

CCOc1ccc(N=Nc2ccc(C=Cc3ccc(N=Nc4ccc(OCC)cc4)cc3S(=O)(=O)O)c(S(=O)(=O)O)c2)cc1
active: [15] 43.9 µM | [16] 35.6 µM

CCCCCCCCCCCCCCN(CCO)CCO
active: [15] 39.9 µM | [16] 7.58 µM

FC(F)(F)COCC(F)(F)F
not listed: [3] | [14] | [15] | [16] | [17] | [18] | [19] | [20]
inactive: all other assays above

CCOC(=O)[C@@H](C)Oc1ccc(Oc2nc3ccc(Cl)cc3o2)cc1
active: [15] 23.5 µM | [16] 7.15 µM

CCCCCCCCCCCCCC(=O)OCC(O)CO (stereo not given)
active: [15] 100 µM | [16] 47.9 µM

CCCCCCCCCCCCN1CCCCCC1=O
active: [15] 116 µM | [16] 89.2 µM

CCCCCCCCC=CCCCCCCCC1=NCCN1CCO
active: [15] 60.9 µM | [16] 3.92 µM

C=C1CC[C@H](O)C/C1=C/C=C1\CCC[C@]2(C)[C@@H]([C@H](C)/C=C/[C@H](C)C(C)C)CC[C@@H]12
active: [15] 19.8 µM | [16] 2.3 µM

CC(C)CCCCCCc1ccc(OCCOCCO)cc1
inactive: [17]

CCCCC(CC)COC(=O)c1ccc(O)cc1 (stereo not given)
active: [15] 82.5 µM | [16] 79.1 µM

Oc1c(Cl)cc(Cl)c(Cl)c1Cc1c(O)c(Cl)cc(Cl)c1Cl
inactive: [7] | [19]
active: [1] 1.02 µM and 1.07 µM | [2] 976 nM and 688 nM | [3] 919 nM and 769 nM | [4] 2.04 µM and 2.61 µM | [5] 1.19 µM and 2.59 µM | [6] 2.62 µM and 2.86 µM | [7] 0.0601 µM | [8] 830 nM and 526 nM | [9] 1.19 µM and 1.83 µM | [10] 1.66 µM and 1.35 µM | [11] 972 nM and 727 nM | [12] 809 nM and 929 nM | [13] 1.03 µM and 842 nM | [18] 73.5 µM | [14] 1.26 µM and 1.25 µM | [20] 78 µM

O=CCc1ccccc1
active: [16] 74.8 µM
inactive: [15]

COCCOCCOCCO
not listed: [15] | [16] | [17] | [18] | [19] | [20]
inactive: all other assays above

CS(=O)(=O)OCCCCOS(C)(=O)=O
not listed: [14] | [15] | [16] | [18] | [19] | [20]
inactive: all other assays above

CCCCCCCCCCCC(=O)OCC(O)CO (stereo not given)
inactive: [17]

COc1ccc(N=Nc2cc(C)c(N=Nc3ccc(S(=O)(=O)O)cc3)cc2OC)cc1
active: [15] 100 µM | [16] 100 µM
